Measurements from PubChem BioAssay AID743100 (Vanderbilt Specialized Chemistry Center, 2013).
Active and inactive are the calls of the source.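 The calls were made as follows: active = calcium response above 60% of the acetylcholine maximum at human M5, as a positive modulator; inactive = the rest.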

Biological target: Muscarinic acetylcholine receptor M5 (Homo sapiens) (UniProt P08912)
Experiment: potentiators of ACh response at human M5 – cell-based, single concentration, CHO-K1 hM5, calcium flux (AID 743100)
Conditions: CHO-K1 hM5, Fluo-4 calcium flux, ACh EC20, active compounds read high; at 10 µM unless noted

Muscarinic acetylcholine receptor M5 (Homo sapiens), sequence (P08912 whole entry, looked up): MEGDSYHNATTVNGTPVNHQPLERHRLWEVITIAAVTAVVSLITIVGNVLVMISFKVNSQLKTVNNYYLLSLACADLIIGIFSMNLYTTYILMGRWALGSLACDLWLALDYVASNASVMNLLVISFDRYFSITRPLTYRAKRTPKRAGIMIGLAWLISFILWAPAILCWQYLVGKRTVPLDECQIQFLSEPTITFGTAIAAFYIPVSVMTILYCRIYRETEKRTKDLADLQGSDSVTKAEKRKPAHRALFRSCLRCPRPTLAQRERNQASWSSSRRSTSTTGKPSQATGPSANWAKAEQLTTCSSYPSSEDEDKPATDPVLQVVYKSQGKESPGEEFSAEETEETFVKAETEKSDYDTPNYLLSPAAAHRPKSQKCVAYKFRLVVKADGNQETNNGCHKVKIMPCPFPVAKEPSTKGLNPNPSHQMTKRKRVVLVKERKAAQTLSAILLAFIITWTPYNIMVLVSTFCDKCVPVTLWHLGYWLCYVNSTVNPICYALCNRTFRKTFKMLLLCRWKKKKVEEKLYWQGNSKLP

% ACh max response, active:
CCN(Cc1ccccc1OC(F)(F)F)C(=O)C1CCN(S(=O)(=O)c2ccc3cn[nH]c3c2)CC1 73.2%
CCN(Cc1ccccc1)C(=O)C1CCN(S(=O)(=O)c2ccc3ncccc3c2)CC1 63.4% [at 30 µM]
CCN(Cc1ccccc1)C(=O)C1CCN(S(=O)(=O)c2ccc(OC)nc2)CC1 62.5% [at 30 µM]
CCN(Cc1ccccc1)C(=O)C1CCN(S(=O)(=O)c2ccc(OC(F)(F)F)cc2)CC1 71.7% [at 30 µM]
CCN(Cc1cccc(F)c1F)C(=O)C1CCN(S(=O)(=O)c2ccc3cn[nH]c3c2)CC1 63.7%
CCN(C(=O)C1CCN(S(=O)(=O)c2ccc(-n3cccn3)cc2)CC1)[C@H](C)c1ccccc1 97.5%
CCN(Cc1ccccc1F)C(=O)C1CCN(S(=O)(=O)c2ccc3cn[nH]c3c2)CC1 69.8%
CCN(Cc1ccccc1)C(=O)C1CCN(S(=O)(=O)c2ccc3cn[nH]c3c2)CC1 83.1% [at 30 µM]
CCN(Cc1ccccc1)C(=O)C1CCN(S(=O)(=O)c2ccc3c(cnn3C)c2)CC1 63.3%
CCN(Cc1ccccc1)C(=O)C1CCN(S(=O)(=O)c2cccc(OC(F)F)c2)CC1 70.2% [at 30 µM]
CCN(Cc1cccc(Cl)c1)C(=O)C1CCN(S(=O)(=O)c2ccc3cn[nH]c3c2)CC1 73.9%
CCN(Cc1ccccc1)C(=O)C1CCN(S(=O)(=O)c2ccc(OC(F)F)cc2)CC1 66.1% [at 30 µM]
CCN(Cc1ccccc1)C(=O)C1CCN(S(=O)(=O)c2ccc3[nH]ncc3c2)CC1 84.3% [at 30 µM]
CCN(Cc1ccccc1C(F)(F)F)C(=O)C1CCN(S(=O)(=O)c2ccc3[nH]ncc3c2)CC1 90.2%
CCN(Cc1ccccc1)C(=O)C1CCN(S(=O)(=O)c2ccc(C)s2)CC1 68.8% [at 30 µM]

% ACh max response, inactive:
CCN(Cc1ccccc1)C(=O)C1CCN(S(=O)(=O)c2ccc(Cl)nc2)CC1 50.1% [at 30 µM]
CCN(Cc1ccc(F)cc1)C(=O)C1CCN(S(=O)(=O)c2ccc3cn[nH]c3c2)CC1 52.1%
CCN(Cc1ccccc1)C(=O)C1CCN(S(=O)(=O)c2ccc(C(F)(F)F)nc2)CC1 56.9% [at 30 µM]
O=C(C1CCN(S(=O)(=O)c2ccc3[nH]ncc3c2)CC1)N1Cc2ccccc2C1 32.5%
CCN(Cc1ccc(SC)cc1)C(=O)C1CCN(S(=O)(=O)c2ccc3cn[nH]c3c2)CC1 14%
CCN(C(=O)C1CCN(S(=O)(=O)c2ccc3occc3c2)CC1)[C@H](C)c1ccccc1C(F)(F)F 34.4%
CCN(C(=O)C1CCN(S(=O)(=O)c2ccc(-n3cccn3)cc2)CC1)[C@H](C)c1ccccc1C(F)(F)F 22.7%
CCN(Cc1cccnc1)C(=O)C1CCN(S(=O)(=O)c2ccc3cn[nH]c3c2)CC1 19.8%
CCN(Cc1ccc(-c2ccccc2)cc1)C(=O)C1CCN(S(=O)(=O)c2ccc3cn[nH]c3c2)CC1 24.8%
CCN(Cc1ccccc1)C(=O)C1CCN(S(=O)(=O)c2ccccc2C(F)(F)F)CC1 21.7% [at 30 µM]
CCN(Cc1ccccc1)C(=O)C1CCN(S(=O)(=O)CC(C)(C)C)CC1 17% [at 30 µM]
CCN(Cc1ccccc1)C(=O)C1CCN(S(=O)(=O)c2ccccc2Cl)CC1 33.6% [at 30 µM]
CCN(Cc1ccccc1)C(=O)C1CCN(S(=O)(=O)Cc2ccc(Cl)cc2)CC1 16% [at 30 µM]
O=C1N(Cc2ccccc2C(F)(F)F)CCCC12CCN(S(=O)(=O)c1ccc3[nH]ncc3c1)CC2 22.6%
CCN([C@H](C)c1ccccc1)S(=O)(=O)C1CCN(C(=O)c2ccc3[nH]ncc3c2)CC1 26.9%
CN(C)C(=O)C1(Cc2ccccc2)CCN(S(=O)(=O)c2ccc3occc3c2)CC1 8.49%
CCN(Cc1ccccc1)C(=O)C1CCN(S(=O)(=O)c2ccccc2OC)CC1 28.1% [at 30 µM]
O=C(NCc1ccccc1)C1(Cc2ccccc2)CCN(S(=O)(=O)c2ccc3occc3c2)CC1 20.1%
